# Active and inactive are the calls of the source.
# What was measured:
# [1] = optical density shifts of acrAB sulA E. coli – strain DRC41, OD650, 48 h, E. coli filamentation inducer project, primary screen (AID 1152); settings: higher = more signal, called active from +8 up or from −8 down;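 also: E. coli MC1000 strain DRC41 lacking acrAB efflux pump and sulA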
# [2] = probe aLefty1 binding on compound microarray – biochemical, small-molecule microarray, 635/667 nm fluorescence, primary screen (AID 1153); settings: higher = more signal;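 also: score merges spot fluorescence with signal-to-noise ratio from the scanned slide images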
# [3] = plasmodial surface anion channel blockers, osmotic lysis – cell-based, P. falciparum Indochina, OD700, 1 h, primary screen (AID 1154); settings: P. falciparum Indochina infected RBC osmotic lysis, higher = more signal, called active from +8 up or from −8 down
# [4] = plasmodial surface anion channel blockers, osmotic lysis – cell-based, P. falciparum Indochina, OD700, 2 h, primary screen (AID 1155);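 also: lysis reports solute entry through the parasite surface anion channel PSAC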; settings: P. falciparum Indochina infected erythrocytes, higher = more signal, called active from +8 up or from −8 down
# [5] = changes in parasitized red cell lysis, either direction – P. falciparum Indochina, OD700, 3 h, PSAC antagonist project, primary screen (AID 1156); settings: P. falciparum-infected erythrocytes, osmotic lysis, higher = more signal, called active from +8 up or from −8 down
# [6] = plasmodial surface anion channel blockers, osmotic lysis – cell-based, P. falciparum Indochina, OD700, 18 h, primary screen (AID 1157); settings: P. falciparum Indochina infected erythrocytes, osmotic lysis OD700, 18 h; higher = more signal, called active from +8 up or from −8 down
# [7] = S6 kinase pathway phospho-S6 level changes – cell-based, A549, cytoblot, luminescence, serum-stimulated, primary screen (AID 1158); settings: 5 h, higher = more signal;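 also: serum-stimulated A549 lung adenocarcinoma cells; signal is phosphorylated S6 detected by cytoblot immunostaining with HRP secondary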
# [8] = target: NADPH oxidase 2 (Homo sapiens) (UniProt P04839); assay: compounds shifting NOX2 Amplex Red fluorescence – cell-based, HEK293-NOX2, PMA-stimulated, NOX inhibitor project, primary screen (AID 1159); settings: 45 min, higher = more signal, called active from +8 up or from −8 down; also: test concentration not given here
# Sequence of NADPH oxidase 2 (Homo sapiens) (P04839 whole entry, looked up): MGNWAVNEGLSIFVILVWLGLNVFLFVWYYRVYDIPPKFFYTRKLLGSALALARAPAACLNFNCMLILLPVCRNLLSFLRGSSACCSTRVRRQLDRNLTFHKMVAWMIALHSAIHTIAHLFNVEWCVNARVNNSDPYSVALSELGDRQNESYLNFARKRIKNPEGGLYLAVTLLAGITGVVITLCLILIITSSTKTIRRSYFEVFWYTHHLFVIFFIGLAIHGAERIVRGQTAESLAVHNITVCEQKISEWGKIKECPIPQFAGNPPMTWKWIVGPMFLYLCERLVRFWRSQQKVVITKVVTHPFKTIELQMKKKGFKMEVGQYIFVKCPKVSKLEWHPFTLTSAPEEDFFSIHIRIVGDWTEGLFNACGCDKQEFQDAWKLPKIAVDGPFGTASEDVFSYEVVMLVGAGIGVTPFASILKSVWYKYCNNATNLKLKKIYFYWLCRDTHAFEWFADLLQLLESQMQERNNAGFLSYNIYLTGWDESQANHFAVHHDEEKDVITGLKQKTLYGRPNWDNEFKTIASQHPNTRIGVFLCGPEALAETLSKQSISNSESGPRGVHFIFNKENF
# [9] = target: NADPH oxidase 4 (Homo sapiens) (UniProt Q9NPH5); assay: compounds shifting NOX4 Amplex Red fluorescence – cell-based, HEK293-NOX4, tetracycline-induced, NOX inhibitor project, primary screen (AID 1160); settings: HEK293-NOX4, Amplex Red H2O2 fluorescence, 45 min; higher = more signal, called active from +8 up or from −8 down
# Sequence of NADPH oxidase 4 (Homo sapiens) (Q9NPH5 whole entry, looked up): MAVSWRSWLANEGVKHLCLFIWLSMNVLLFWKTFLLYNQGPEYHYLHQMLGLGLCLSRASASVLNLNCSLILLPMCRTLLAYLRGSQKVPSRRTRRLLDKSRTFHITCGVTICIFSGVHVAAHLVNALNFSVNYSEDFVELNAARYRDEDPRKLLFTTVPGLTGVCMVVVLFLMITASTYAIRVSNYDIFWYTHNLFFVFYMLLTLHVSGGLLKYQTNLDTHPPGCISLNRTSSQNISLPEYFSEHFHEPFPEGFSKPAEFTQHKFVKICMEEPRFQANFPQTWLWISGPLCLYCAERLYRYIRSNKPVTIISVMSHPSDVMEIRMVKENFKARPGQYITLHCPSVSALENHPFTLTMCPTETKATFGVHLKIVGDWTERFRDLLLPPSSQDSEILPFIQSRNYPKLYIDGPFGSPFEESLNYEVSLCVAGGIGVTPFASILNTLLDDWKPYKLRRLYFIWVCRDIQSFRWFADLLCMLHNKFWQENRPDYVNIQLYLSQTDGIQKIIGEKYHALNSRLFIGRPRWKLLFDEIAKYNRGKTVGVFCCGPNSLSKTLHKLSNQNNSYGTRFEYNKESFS
# [10] = target: NADPH oxidase 5 (Homo sapiens) (UniProt Q96PH1); assay: compounds shifting NOX5 Amplex Red fluorescence – cell-based, HEK293-NOX5, NOX inhibitor project, primary screen (AID 1161); settings: HEK293-NOX5, ionomycin, 45 min, higher = more signal
# Sequence of NADPH oxidase 5 (Homo sapiens) (Q96PH1 whole entry, looked up): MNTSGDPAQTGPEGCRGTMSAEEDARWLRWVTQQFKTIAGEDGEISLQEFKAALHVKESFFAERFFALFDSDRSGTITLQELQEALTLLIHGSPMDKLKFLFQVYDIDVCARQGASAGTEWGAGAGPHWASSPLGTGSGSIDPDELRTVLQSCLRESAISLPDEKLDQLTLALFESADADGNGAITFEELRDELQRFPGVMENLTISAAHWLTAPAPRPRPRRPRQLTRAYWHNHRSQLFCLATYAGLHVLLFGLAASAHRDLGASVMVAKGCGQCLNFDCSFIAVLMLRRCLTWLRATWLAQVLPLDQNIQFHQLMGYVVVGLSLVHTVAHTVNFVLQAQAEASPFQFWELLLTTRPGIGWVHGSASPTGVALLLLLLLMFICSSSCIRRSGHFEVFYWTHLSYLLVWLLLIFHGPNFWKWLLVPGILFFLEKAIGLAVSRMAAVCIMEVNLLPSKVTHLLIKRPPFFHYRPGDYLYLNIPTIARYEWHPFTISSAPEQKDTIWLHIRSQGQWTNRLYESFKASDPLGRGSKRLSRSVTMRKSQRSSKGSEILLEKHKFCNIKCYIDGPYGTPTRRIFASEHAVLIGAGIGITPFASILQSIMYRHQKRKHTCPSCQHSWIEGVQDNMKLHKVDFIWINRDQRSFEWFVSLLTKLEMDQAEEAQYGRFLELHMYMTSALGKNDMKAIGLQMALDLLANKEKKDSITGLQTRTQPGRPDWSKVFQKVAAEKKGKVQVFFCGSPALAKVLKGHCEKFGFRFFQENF
# [11] = compound effects on lung adenocarcinoma cell viability – A549, calcein-AM fluorescence, 48 h, basal, profiling panel (AID 1162); settings: higher = more signal; also: test concentration not given here
# [12] = compound effects on differentiated 3T3-L1 adipocyte viability – cell-based, 3T3-L1 adipocytes, calcein-AM fluorescence, 48 h, basal, profiling panel (AID 1163); settings: 3T3-L1 adipocytes viability, higher = more signal; also: test concentration not given here
# [13] = compound effects on hepatocellular carcinoma cell viability – HepG2, calcein-AM fluorescence, 48 h, basal, profiling panel (AID 1164); settings: higher = more signal; also: test concentration not given here
# [14] = compound effects on multiple myeloma cell viability – MM1S, calcein-AM fluorescence, 48 h, basal, profiling panel (AID 1165); settings: higher = more signal;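 also: viability of MM1S multiple myeloma cells under basal unstimulated conditions; test concentration not given here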
# [15] = calcein-AM signal in unstimulated myeloma cells – cell-based, calcein-AM fluorescence, 48 h, PK04 Diversity Set, profiling panel (AID 1166); settings: RPMI8226 myeloma viability, higher = more signal;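 also: cells grown under basal conditions without added stimulus; test concentration not given here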
# [16] = JC-1 mitochondrial signal, unstimulated HepG2 cells – cell-based, JC-1 fluorescence, 24 h, 100 nL compound, profiling panel (AID 1167); settings: HepG2 mitochondrial potential, higher = more signal; also: test concentration not given here
# [17] = JC-1 mitochondrial signal, unstimulated adipocytes – cell-based, JC-1 fluorescence, 3T3-L1 adipocytes, 24 h, 100 nL compound, profiling panel (AID 1168); settings: JC-1 mitochondrial fluorescence, higher = more signal, called active from +8 up or from −8 down; also: test concentration not given here
# [18] = JC-1 mitochondrial signal, unstimulated myeloma cells – cell-based, JC-1 fluorescence, RPMI8226, 24 h, 100 nL compound, profiling panel (AID 1169); settings: JC-1 mitochondrial potential fluorescence, higher = more signal; also: test concentration not given here
# [19] = JC-1 mitochondrial signal, unstimulated MM1S myeloma – cell-based, JC-1 fluorescence, 24 h, 100 nL compound, profiling panel (AID 1170); settings: MM1S mitochondrial potential, higher = more signal; also: test concentration not given here
# [20] = resazurin metabolic signal in A549 cells – cell-based, resazurin fluorescence, 24 h, PK04 Diversity Set, profiling panel (AID 1171); settings: A549 viability, higher = more signal, called active from +8 up or from −8 down; also: test concentration not given here
SMILES,z-score [1],composite z-score [2],z-score [3],z-score [4],z-score [5],z-score [6],z-score [7],z-score [8],z-score [9],z-score [10],z-score [11],z-score [12],z-score [13],z-score [14],z-score [15],z-score [16],z-score [17],z-score [18],z-score [19],z-score [20]
CO[C@H]1O[C@H](CO)[C@@H](OC(=O)Nc2cccc(F)c2)[C@H](OC(=O)Nc2ccccc2)[C@H]1OC(=O)Nc1ccccc1,-0.198 (inactive),0.435,4.41 (inactive),1.13 (inactive),-0.711 (inactive),0.986 (inactive),0.627,-6.46 (inactive),-1.09 (inactive),-2.13,-2.2,1.33,-2.94,-1.53,-4.26,-0.389,0.518 (inactive),-1.33,-0.561,-3.72 (inactive)
O=C(O)[C@H]1C[C@H]2C(=O)N3CCC[C@H]3C(=O)N2[C@H]1c1ccc(O)cc1,0.852 (inactive),-0.121,1.9 (inactive),0.0196 (inactive),-6.59 (inactive),0.104 (inactive),-0.275,0.583 (inactive),0.16 (inactive),0.932,0.835,0.469,0.0504,-0.8,0.0046,1.38,-0.0658 (inactive),-0.703,-0.22,0.799 (inactive)
C=CCNC(=O)[C@H]1[C@@H]2C(=O)O[C@@H](c3ccccc3)[C@@H](c3ccccc3)N2[C@@H](c2ccc(O)cc2)[C@]12C(=O)Nc1ccc(C#CCCO)cc12,0.605 (inactive),0.117,5.56 (inactive),0.608 (inactive),-0.763 (inactive),0.443 (inactive),-0.0803,0.67 (inactive),-0.436 (inactive),0.603,0.838,-0.655,0.122,0.994,0.168,-0.757,0.651 (inactive),-0.873,-0.723,0.437 (inactive)
NCCCCCCNC(=O)[C@H]1C[C@H]2C(=O)N[C@@H](Cc3ccccc3)C(=O)N2[C@H]1c1cccc(OCCO)c1,0.921 (inactive),-0.141,5 (inactive),0.944 (inactive),2.3 (inactive),0.472 (inactive),-0.147,0.997 (inactive),0.736 (inactive),0.392,0.516,0.454,-0.378,0.456,0.112,-0.215,0.896 (inactive),-0.802,-0.531,1.21 (inactive)

# Reference: PubChem BioAssay
